This is a sample that favours compounds with a hit; in the whole collection about 2.4% have one here.
D2 PAM-1 – HTS Assay for Positive Allosteric Modulators of the Human D2 Dopamine Receptor: Primary Screen for Potentiators. HEK293 T-REx D2, calcium flux, EC20 dopamine potentiation. 0.34% of 340,000 active. potentiation, % at 10 µM;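 active = potentiation over 3 SD above the plate norm, cut at about 30% in these data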; note: 0% is about no effect
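Calcium flux readout, no-wash dye, 1 read/s. Inducible HEK293 Trex D2 line, overnight 30 C. Compound alone 180 s (agonist flags), then EC20 dopamine, another 180 s to score potentiation.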
D2 ag-1 – Beta-Arrestin HTS for Positive Allosteric Modulators of the Human D2 Dopamine Receptor: Agonists. activation, % (test concentration not listed). DiscoveRx PathHunter D2 beta-arrestin, luminescence, 90 min; 100% = 57 uM dopamine signal. AID 624465, 2012. D(2) dopamine receptor (Homo sapiens), P14416. 0.084% of 360,000 active; in the data active = activation above about 40%
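DiscoveRx PathHunter D2 beta-arrestin cells (2,100/well) attached overnight, then compound-stimulated 90 min at 37 C in HBSS/10 mM HEPES/0.1% Tween-20 buffer; beta-galactosidase complementation read by luminescence after 1 h at ambient temperature. Dopamine 57 uM final (EC100) as control.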
B2AR arrestin – qHTS assay of beta-arrestin-biased ligands of beta2-adrenergic receptor. beta-arrestin recruitment to beta2AR, cell-based reporter. 0.02% of 330,000 active. Beta-2 adrenergic receptor (Homo sapiens), P07550. Potency, µM (doses to about 46.1 µM), inactives show top-dose activation, actives largely listed as activators. AID 492947, 2010; active = well fitted activation curve with a large enough effect;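 note: potency is the fitted concentration of half-maximal effect; 0% = DMSO controls and full agonism = EC100 isoproterenol or metaproterenol; nearly all actives have a fitted effect of over 65% in size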
Target sequence (P07550 whole entry, looked up): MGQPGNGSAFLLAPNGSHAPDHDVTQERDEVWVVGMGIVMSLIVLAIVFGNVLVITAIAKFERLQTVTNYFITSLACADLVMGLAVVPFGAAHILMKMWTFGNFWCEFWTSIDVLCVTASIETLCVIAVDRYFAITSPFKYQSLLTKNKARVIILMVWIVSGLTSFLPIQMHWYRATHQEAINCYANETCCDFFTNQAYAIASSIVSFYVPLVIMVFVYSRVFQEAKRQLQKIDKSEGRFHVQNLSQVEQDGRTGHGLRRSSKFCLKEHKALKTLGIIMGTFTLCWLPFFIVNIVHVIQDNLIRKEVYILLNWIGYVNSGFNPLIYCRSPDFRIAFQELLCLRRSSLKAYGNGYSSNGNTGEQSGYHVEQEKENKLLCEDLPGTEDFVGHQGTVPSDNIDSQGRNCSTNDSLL
D2 ag-2 – HTS Assay for Allosteric Agonists of the Human D2 Dopamine Receptor: Primary Screen for Agonists | HEK293 T-REx D2 cells, calcium flux agonist mode | activation, % at 2 µM | 0.53% of 340,000 active | AID 485358, 2010;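 active = activation over 3 SD above normal in the single-dose calcium agonist read, cut at about 30% in these data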; note: 0% is about no effect
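HEK293 Trex D2 cells, tetracycline-induced, o/n 30 C 5% CO2; no-wash Ca dye, RT 30–90 min; 10-cycle baseline, 23 nl cpd added, kinetic Ca read 180 s; agonist hits = positive Ca response.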
D2 PAM-2 – Beta-Arrestin HTS for Positive Allosteric Modulators of the Human D2 Dopamine Receptor: Potentiators; D(2) dopamine receptor (Homo sapiens), P14416; DiscoveRx D2 beta-arrestin cells, luminescence, 90 min; 100% = 57 uM dopamine signal; potentiation, % (test concentration not listed); 0.23% of 360,000 active; in the data active = potentiation above about 50%
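PathHunter D2 cells, attached overnight at 37 deg C, received compound in DMSO plus dopamine at EC20 (50 nM final) for 90 min at 37 deg C. Beta-arrestin recruitment was read as luminescence after 1 h with detection reagent at ambient temperature.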
D2 antag – HTS Assay for Allosteric Antagonists of the Human D2 Dopamine Receptor: Primary Screen for Antagonists; D(2) dopamine receptor (Homo sapiens), P14416; AID 485344, 2010; inhibition, % at 10 µM; 2% of 340,000 active; HEK293 TREx D2 cells, calcium flux, dopamine EC80; in the data active = inhibition above about 30%; inactive = below that, where a call was filed; note: 0% is about no effect
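Cells plated overnight at 30 C with tetracycline; no-wash calcium dye, 30–90 min RT; 10 s baseline; compound pinned; 180 s read; EC80 dopamine added; another 180 s read.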
An asterisk follows results filed as active; x = no result given; ! = not active in a repeat.

SMILES	D2 PAM-1	D2 ag-1	B2AR arrestin	D2 ag-2	D2 PAM-2	D2 antag
Cc1sc(NC(=O)c2ccco2)c(CN2CCCCC2)c1C	-1	-3	0%	0	-14	3
O=C(NC1CC2CCCC(C1)N2Cc1cccs1)c1ccc([N+](=O)[O-])cc1 (centres undefined)	-21	x	0%	1	x	57*
COc1cccc(NC(=O)Cn2c(CCC(=O)O)ccc2-c2ccc(Cl)cc2)c1	-1	-3	-1%	1	-5	-18
CC12CCC(C/C1=N\OC(=O)c1ccc(F)cc1)C2(C)C (centres undefined)	-4	-1	0%	-1	6	-5
CCCCN1CCc2c1nc1ccc(Br)cc1c2N	-22	-1	0%	-1	-22	68*
O=C(CCCCCN1C(=O)c2ccccc2C1=O)Nc1ccc(F)cc1	-8	1	-1%	0	-20	34*
Cc1cc(Cl)ccc1OCC(=O)NCC(c1cccs1)N1CCOCC1 (centres undefined)	0	0	0%	0	-7	10
COc1cc(-c2coc3c(C(=O)NCc4ccc(OC)c(OC)c4)cccc23)ccc1O	x	68*	x	x	-7	x
COc1cc(C=O)ccc1Oc1nnnn1-c1ccc(C(N)=O)cc1	6	-1	0%	2	-8	8
Cc1onc(-c2ccccc2)c1C(=O)NNC(=S)NC(=O)c1ccc(Cl)cc1Cl	-4	-3	6%	32*	-13	30*
OCCCCNCc1cc(Br)ccc1OCc1ccccc1	-9	6	-1%	0	-18	-12
COc1ccc(-c2nnc(NC(=O)c3ccccc3C)o2)cc1	-1	-3	0%	-1	-2	51*
COc1ccc(-n2c(SCC(=O)N3CCOCC3)nc(O)cc2=O)cc1	1	-1	0%	x	10	x
CC1CCN(S(=O)(=O)c2ccc3ncn(CC(=O)N4CCN(C)CC4)c(=O)c3c2)CC1	12	-5	0%	0	-4	48*
CC(C)COc1ccccc1C(=O)NC(CO)C(=O)O (centres undefined)	7	-2	0%	-1	-6	43*
COc1ccc(NC(=O)N2CCN(C(=O)Nc3ccc(OC)cc3)CC2)cc1	-3	-4	0%	0	-3	10
CC(C)C(=O)Nc1nnc(S(=O)(=O)N2CCCCCC2)s1	0	-5	-1%	1	-6	-1
COc1ccc(NS(=O)(=O)c2cccc(C(=O)NCC(c3ccco3)N(C)C)c2)cc1 (centres undefined)	-13	0	0%	0	-40	37*
COC(=O)c1cc2c(ccn2-c2ccc(F)cc2)n1Cc1ccc(C#N)cc1	1	-3	0%	6	-5	-5
CCC(C)(C)NC(=O)C(c1cccc(OC)c1OC)N(CCOC)C(=O)CCC(=O)Nc1cc(C)on1 (centres undefined)	4	-4	0%	0	-4	11
CN(C)c1ccc(C2NCCS2)cc1 (centres undefined)	-4	-2	0%	0	-12	-5
CC(C)(C)C1CCC(C(=O)Nc2ccc(N3CCOCC3)cc2N2CCOCC2)CC1 (centres undefined)	-14	-4	0%	0	-5	31*
CCOC(=O)C1CCCN(Cc2nc(N)nc(Nc3ccc(OC)cc3)n2)C1 (centres undefined)	-5	0	0%	1	-22	-1
COCCN(C(=O)c1ccccc1)c1nnc(-c2cccnc2)s1	8	-3	-1%	0	-1	48*
CCOC(=O)C1CCCN(Cc2ccc(OCC)cc2)C1 (centres undefined)	-27	-2	0%	42*	-11	28
SMILES	D2 PAM-1	D2 ag-1	B2AR arrestin	D2 ag-2	D2 PAM-2	D2 antag
COc1cccc(CC(=O)OCC(=O)N2CCN(c3ccc(F)cc3)CC2)c1	5	-2	0%	0	1	-5
c1ccc(-c2ccccc2OCCCCN2CCCCCC2)cc1	-41	0	0%	0	-8	148*
O=C(Nc1ccc(S(=O)(=O)N2CCCC2)cc1)c1ccc(CN2CCOCC2)cc1	13	-1	0%	2	-3	-6
O=C(Nc1nnc(-c2ccccc2Cl)o1)c1nc2ccccc2s1	-17	-3	0%	39*	-7	8
Cc1cc(C)cc(N(C(=O)c2sc(C)nc2C)C(C(=O)NCc2ccco2)c2ccccc2)c1 (centres undefined)	0	1	0%	0	-13	-7
O=C(CCN1CCCCC1)Nc1cccc(Cl)c1	-15	-2	0%	0	-25	57*
CN(C)CCCNc1nc2cc(-c3ccc(C(=O)N4CCN(C)CC4)cc3)sc2c(=O)n1C	x	1	x	x	-6	x
N/C(=N\OC(=O)c1cc(Cl)ccc1Cl)c1ccccn1	7	5	0%	-1	7	-3
O=C(NCC1c2ccccc2CCN1C(=O)CN1C(=O)c2ccccc2C1=O)C1CCCCC1 (centres undefined)	-5	-2	0%	0	-10	30*
COc1ccc(C)cc1NC(=O)NCCC1=CCCCC1	-30	-3	0%	-1	-22	86*
Cc1ccc(S(=O)(=O)NC(=O)Nc2cccc([N+](=O)[O-])c2)cc1	1	1	-1%	0	-8	68*
CN(C)C(CNC(=O)c1cccc(C(F)(F)F)c1)c1ccco1 (centres undefined)	-33	-5	0%	0	-6	31*
Cc1ccccc1C(=O)NC(CC(C)C)C(=O)NN1C(=O)c2ccccc2C1=O (centres undefined)	-3	-3	0%	0	3	30*
C=CCN(CC=C)C(=S)Nc1cc(Cl)ccc1OC	-3	42*	0%	1	-19	4
COc1ccccc1OCC(=O)NNC(=O)c1cccs1	5	-3	0%	0	6	-3
CC(=O)c1ccc(OCCCC(=O)Nc2ccc(C)c(S(=O)(=O)N(C)C)c2)cc1	-8	-2	-1%	0	-22	9
Cc1ccc(NC(=O)COc2cccc3c2OC(C)(C)C3)c(O)c1	-3	-2	-1%	-1	-13	30*
